Assay results from PubChem BioAssay AID488969 (Vanderbilt High Throughput Screening Facility, 2010).
In all, about 110,000 compounds were measured (“z-score”: median about -0.1, highest 2% from about 2 on). Shown is part of a subset that was picked to be rich in the highest values. Activity calls are given as the source filed them.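 The calls were made as follows: active = z-score in the third read window above 3 or below -3; inactive = the rest.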

What follows are compounds tested against Metabotropic glutamate receptor 8 (Rattus norvegicus) (UniProt P70579) (assay: rat mGluR8 modulators via GIRK flux, primary screen, cell-based, thallium flux, HTS (AID 488969)). Details: HEK293 rat mGluR8, GIRK (G protein-gated inwardly rectifying potassium channel) thallium flux, FluoZin2; at 10 µM; stronger effect = higher value; submaximal glutamate (EC20) added with thallium.
Metabotropic glutamate receptor 8 (Rattus norvegicus), sequence (P70579 whole entry, looked up): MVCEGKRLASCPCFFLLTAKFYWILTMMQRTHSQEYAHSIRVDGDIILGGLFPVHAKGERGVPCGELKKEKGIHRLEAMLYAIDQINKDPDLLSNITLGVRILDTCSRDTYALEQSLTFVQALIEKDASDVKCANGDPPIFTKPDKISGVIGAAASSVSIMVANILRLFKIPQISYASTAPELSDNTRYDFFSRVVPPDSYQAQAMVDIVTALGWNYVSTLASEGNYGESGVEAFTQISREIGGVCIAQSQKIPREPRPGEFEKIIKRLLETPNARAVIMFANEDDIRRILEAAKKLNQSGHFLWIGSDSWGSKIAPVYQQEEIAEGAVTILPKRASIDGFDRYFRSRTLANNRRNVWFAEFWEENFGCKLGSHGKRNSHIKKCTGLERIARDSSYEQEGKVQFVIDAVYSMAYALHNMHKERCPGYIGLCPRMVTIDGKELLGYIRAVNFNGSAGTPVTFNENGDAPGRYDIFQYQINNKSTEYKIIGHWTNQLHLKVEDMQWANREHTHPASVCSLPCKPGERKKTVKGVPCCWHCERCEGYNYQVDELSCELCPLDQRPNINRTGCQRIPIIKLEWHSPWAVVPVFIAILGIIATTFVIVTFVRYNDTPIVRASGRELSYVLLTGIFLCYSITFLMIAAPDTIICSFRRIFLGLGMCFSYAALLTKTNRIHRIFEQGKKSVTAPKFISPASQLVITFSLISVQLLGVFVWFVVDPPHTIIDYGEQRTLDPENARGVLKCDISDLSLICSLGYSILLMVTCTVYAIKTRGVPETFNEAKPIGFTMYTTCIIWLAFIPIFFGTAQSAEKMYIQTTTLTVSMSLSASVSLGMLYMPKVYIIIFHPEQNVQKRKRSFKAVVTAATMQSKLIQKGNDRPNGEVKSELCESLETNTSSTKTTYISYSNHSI
`Cc1ccccc1C(=O)Nc1ccccc1C(=O)NCc1ccccc1` was tested, and the z-score was -0.529.
With `C/C(=N/NC(=O)OC(C)(C)C)c1ccco1` the z-score was -0.124.
`Cc1ccc(-c2n[nH]c(=S)n2/N=C/c2cccs2)cc1` was tested, and the z-score was 2.22.
With `CC(C)=CCC/C(C)=C/C=N/NC(=O)c1ccc([N+](=O)[O-])cc1` the z-score was 1.52.
Compound `CC1(C)CC(=O)C2=C(C1)Nc1ccccc1NC2c1nc2ccccc2[nH]1` (stereo not drawn) has a z-score of -0.113.
With `Cc1cc(C)c2c(c1)/C(=N/NS(=O)(=O)c1ccccc1)CCC2` the z-score was -1.09.
`Cc1ccc(S(=O)(=O)NCC(C)NS(=O)(=O)c2ccc(C)cc2)cc1` (stereo not drawn) gave a z-score of 2.8.
For `O=C(NC(=S)Nc1ccccc1N1CCCCC1)c1cccs1`, the z-score was -0.0387.
`CCSC1=N/C(=C\c2ccc(OC)cc2)C(=O)N1` gave a z-score of -0.286.
Compound `Cc1cc(C)n(-c2ccc(Cl)c(C(=O)Nc3cc(C(F)(F)F)ccc3Cl)n2)n1` has a z-score of 0.25.
Work on `Cc1cc(C)c(C(=O)CSc2nnc(-c3cccnc3)n2C)c(C)c1` yielded a z-score of 0.116.
`CC(C)(C)NCC(O)COc1c(F)cc(Br)cc1F` (stereo not drawn) was tested, and the z-score was 0.622.
`O=C(COCC(=O)N/N=C/c1ccccc1F)N/N=C/c1ccccc1F` was tested, and the z-score was -0.201.
Work on `COc1ccc(-c2nc3c(c(=O)n(C)c(=O)n3C)n2CC2CC(c3ccccc3)=NO2)cc1OC` (stereo not drawn) yielded a z-score of 2.08.
`CC(=O)N1CCCc2cc(S(=O)(=O)N(C)Cc3ccccc3)ccc21` was tested, and the z-score was 0.884.
`COC(=O)C1=C(C)NC(=O)/C1=C\c1ccco1` was tested, and the z-score was 8.73 (active).
`Nc1nc(SCC(=O)N2CCc3ccccc32)[nH]c(=O)c1-c1ccccc1` was tested, and the z-score was 0.47.
`COc1cccc(NC(=O)C2CCN(Cc3cnn(-c4ccccc4)c3-n3cccc3)CC2)c1` gave a z-score of -0.463.
For `O=C(O)c1cccc(-n2cnnn2)c1`, the z-score was -0.667.
`O=C(Nn1cnnc1)c1ccccc1CCc1ccccc1` gave a z-score of 0.0675.
In the case of `O=C1CCC([N+](=O)[O-])C(c2ccc(Cl)cc2Cl)N1` (stereo not drawn), the z-score is reported as -0.219.
`Cc1ccc(Cl)cc1NC(=O)CC(O)(C(F)(F)F)C(F)(F)F` was tested, and the z-score was -2.38.
In the case of `O=C(COC(=O)c1ccco1)Nc1nc2ccccc2s1`, the z-score is reported as 0.111.
For `CCCCn1c(-c2csc3c2CCC(C)C3)n[nH]c1=S` (stereo not drawn), the z-score was 7.55 (active).
For `COc1ccc(OC)c(-c2cc(C(F)(F)F)c3c(n2)sc2c(O)cc(=O)[nH]c23)c1`, the z-score was -0.747.
Compound `O=C(NC(=S)Nn1cnc2c(cnn2-c2ccccc2)c1=O)c1ccc(Oc2ccccc2)cc1` has a z-score of 2.08.
Compound `Cn1c(SCC(=O)Nc2ccc(N3CCOCC3)c(Cl)c2)nnc1-c1ccccc1` has a z-score of -0.0676.
With `CCOc1ccc2nc(NC(=O)c3ccoc3C)sc2c1` the z-score was -0.855.
Work on `CCc1ccc(N/C(SC)=C(/C#N)C(N)=O)cc1` yielded a z-score of 0.119.
With `COc1ccccc1N1C(=O)C2ON(c3ccccc3)C(c3ccc(N(C)C)cc3)C2C1=O` (stereo not drawn) the z-score was 0.0686.
With `Cc1nc(Nc2ccccc2)[nH]c(=O)c1CCC(C)C` the z-score was 2.73.
`CNC(=S)N/N=C1\C(=O)c2cccc3cccc1c23` was tested, and the z-score was 14.1 (active).
For `CCC(=O)Nc1ccc(S(=O)(=O)N2CCCCC2)cc1OC`, the z-score was 0.0489.
`COc1ccc(N(CC(=O)NCc2ccccc2OC)S(=O)(=O)c2c(C)nn(C)c2C)cc1` gave a z-score of -0.153.
`CCN1CCN(CCn2c(=S)[nH]c3ccccc3c2=O)CC1` gave a z-score of 0.66.
For `O=C(Nc1ccccc1)c1cccc(N2C(=O)CCC2=O)c1`, the z-score was -0.0312.
Work on `O=S(=O)(NCCOc1cccc2cccnc12)c1ccc(F)cc1` yielded a z-score of -0.153.
In the case of `O=C1CC(c2cccc(F)c2)SC(N(c2ccccc2)c2ccccc2)=N1` (stereo not drawn), the z-score is reported as -0.127.
`COc1ccc(C2/C(=C(\O)c3ccc(OC)c(Cl)c3)C(=O)C(=O)N2CCN(C)C)cc1` (stereo not drawn) gave a z-score of -0.505.
Compound `CCOC(=O)CC(=O)CSc1nc2c(cc1C#N)CCC2` has a z-score of 2.18.
`Cc1cc(Cl)c(S(=O)(=O)N2CCCCCC2)cc1OCC(N)=O` gave a z-score of 1.66.
For `COc1cccc(C(=O)CN2CCN(S(=O)(=O)c3ccc(Br)cc3)CC2)c1`, the z-score was -0.472.
Work on `Cc1c(NC(=O)CSc2ccc(Cl)cc2)cccc1-c1nc2ncccc2o1` yielded a z-score of -0.212.
`CCCCCCn1c2c(c(=N)c3c1CCC3)CCC2` gave a z-score of 1.81.
For `CCCn1nnnc1NCc1cccn1C`, the z-score was 1.98.
Compound `O=c1c2ccccc2nc(N/N=C/c2ccc(O)cc2)n1O` has a z-score of -0.0395.
In the case of `CS(=O)(=O)c1ccc2nc(NC(=O)C3C4C=CC(C4)C3C(=O)O)sc2c1` (stereo not drawn), the z-score is reported as 4.92 (active).
`CC(C)n1c(O)c(N=NC(=O)Cn2ccc(C(F)(F)F)n2)c2ccccc21` gave a z-score of 1.13.
Work on `N#Cc1cn(-c2ccccc2)nc1-c1cc2ccccc2oc1=O` yielded a z-score of -0.0371.
For `Cc1cccc(OCC(O)Cn2c(=N)n(CCN3CCCCC3)c3ccccc32)c1` (stereo not drawn), the z-score was 5.06 (active).
`COC(=O)c1sc(NC(=O)/C=C/c2ccc(C)o2)nc1C` gave a z-score of -0.15.
`O=C(CSc1ncn[nH]1)Nc1nc(-c2ccccc2)cs1` was tested, and the z-score was 0.0129.
`CC(C)(C)c1nnc(N/N=C/c2ccccc2O)n(N)c1=O` showed a z-score of -0.149.
Work on `CCOC(=O)CN(C(=O)CSc1nnc(CNc2ccc(F)cc2)n1CC)c1ccc(F)cc1` yielded a z-score of -0.599.
In the case of `O=C(Nc1ccccc1N1CCCC1)c1ccco1`, the z-score is reported as -0.0103.
Work on `NC(=O)C1CCN(c2ccc(C(F)(F)F)cc2[N+](=O)[O-])CC1` yielded a z-score of 0.0305.
In the case of `CC1=NN(C(N)=S)C(=O)C1N=Nc1c(C)cc(C)cc1C` (stereo not drawn), the z-score is reported as 0.119.
With `COc1ccc(Nc2nc(C)cc(C)c2C#N)cc1` the z-score was 0.405.
`CC(=O)N1CCC(N(CCN2CCOCC2)C(=S)Nc2cc(C)ccc2C)CC1` gave a z-score of -0.0971.
With `Cn1c(NC(=O)Cc2ccc(F)cc2)cc(=O)n(C)c1=O` the z-score was 2.79.
In the case of `CCCCNC(=S)NCCN1CCCCC1`, the z-score is reported as 0.407.
`CCn1c2ccccc2c2cc(N)ccc21` gave a z-score of -0.216.
With `Cc1ccc(Cn2c(=N)n(CC(O)COc3ccccc3)c3ccccc32)cc1` (stereo not drawn) the z-score was 2.98.
`Cc1ccc(NC(=O)CC(O)(C(F)(F)F)C(F)(F)F)cc1` showed a z-score of -0.185.
With `COc1cccc(Nc2nc(C)cc(C)c2C#N)c1` the z-score was -0.0986.
With `CCSc1nnc(NC(=O)C(Cc2ccccc2)n2cccc2)s1` (stereo not drawn) the z-score was 4.24 (active).
Compound `COc1ccc2c(=O)c3c(=O)n(Cc4ccco4)c(-c4ccco4)nc3oc2c1` has a z-score of -0.397.
In the case of `CCc1nnc(NS(=O)(=O)c2ccc(NC(=S)NC(=O)c3ccc(Br)cc3)cc2)s1`, the z-score is reported as -1.21.
In the case of `Cc1ccc(C)c(Nc2c([N+](=O)[O-])cc(C(=O)N3CC(=O)Nc4ccccc43)cc2[N+](=O)[O-])c1`, the z-score is reported as 4.62 (active).
Compound `O=C(Nc1ccncc1)Nc1ccccn1` has a z-score of -0.133.
`COc1ccc(CNC(=O)COC(=O)CCC2CCCCC2)cc1` showed a z-score of -0.328.
With `CC(C)OC(=O)c1c(N)n(CCCN2CCOCC2)c2nc3ccccc3nc12` the z-score was -0.444.
Work on `CCNC(=O)CN(c1ccc(OC)c(OC)c1)S(=O)(=O)c1ccccc1` yielded a z-score of -0.11.
Work on `O=C(NNC(=O)[C@@H]1CCCC[C@@H]1C(=O)O)c1cccs1` yielded a z-score of 0.534.
`CC(C)Oc1ccc(C2CC(=O)N(c3ccc(N(C)C)cc3)C2=O)cc1` (stereo not drawn) was tested, and the z-score was -0.0638.
In the case of `CCCCNC(=S)NC(=O)c1ccc(Cl)cc1Cl`, the z-score is reported as 3.01 (active).
`Cc1ccc(OCCn2c(=O)sc3ccccc32)cc1` was tested, and the z-score was -0.193.
Work on `CCc1ccc(NCc2nc3ccccc3c(=O)[nH]2)cc1` yielded a z-score of -0.644.
